Measurements reported in PubChem BioAssay (Tox21).
Several values for one entry are separate records, joined by “and”; a condition that tells them apart may be missing. Equal entries are not always repeated. Results filed as inconclusive are left out. Where a call stands in place of a potency, no number is given. Some structures have more than one record in an assay (separate samples or runs), and their calls can disagree. Activity calls are given as the source filed them. Unless noted, calls come from the whole dose curve; as a rule, active = well fitted curve in the direction sought with a large enough effect in the repeat runs; inconclusive = weak or mixed curves; inactive = no such curve, though single readings can be large; an effect the other way counts as inactive or inconclusive.

Columns and labels:
[1] = qHTS assay to identify small molecule agonists of the vitamin D receptor (VDR) signaling pathway - cell viability counter screen (AID 743224); note: nearly all actives have a fitted effect of over 50% in size; note: potency is the fitted concentration of half-maximal effect
How it was run: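 Viability is measured in the same wells as the VDR-bla reporter assay: after 16 h compound treatment and 2 h substrate loading, CellTiter-Glo is added and luminescence read 30 min later.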

[2] = qHTS assay to identify small molecule antagonists of the vitamin D receptor (VDR) signaling pathway - cell viability counter screen (AID 743225); note: nearly all actives have a fitted effect of over 50% in size; note: potency is the fitted concentration of half-maximal effect
How it was run: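 Cells (VDR-UAS-bla HEK 293T) are plated, rested 4 h at 37C, dosed with compound and 3 nM final 1-alpha,25-dihydroxy vitamin D3, and incubated 16 h. Viability is taken from CellTiter-Glo luminescence in the reporter wells.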

[3] = qHTS assay to identify small molecule agonists of the NFkB signaling pathway (AID 1159509; active = well fitted curve in the direction sought with a large enough effect in the signal ratio in the repeat runs, not every such curve was filed as active; the % refers to the signal ratio; note: series mostly up to about 61 µM)
How it was run: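 NFkB-bla ME-180 cells with a beta-lactamase reporter under an NF-kB response element were plated overnight, treated with compounds in DMSO for 5 hr at 37 C, then loaded with FRET substrate for 1.5 hr at room temperature.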

[4] = qHTS assay to identify small molecule agonists of the NFkB signaling pathway - cell viability counter screen (AID 1159515; calls by dose curve; note: series mostly up to about 61 µM; nearly all actives have a fitted effect of over 55% in size)
How it was run: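 Multiplexed viability readout: after the 5 hr compound exposure and 1.5 hr FRET substrate step, CellTiter-Glo reagent went into the same NFkB-bla ME-180 wells; ATP luminescence was measured after 30 min at room temperature.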

[5] = qHTS assay to identify small molecule agonists of the endoplasmic reticulum stress response signaling pathway (AID 1159516; active = well fitted activation curve with a large enough effect in the signal ratio in the repeat runs, not every such curve was filed as active; the % refers to the signal ratio)
How it was run: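 Tox21 10K library screened in quantitative HTS format on ESRE-bla HeLa cells, a beta-lactamase reporter under ER stress response element control; 5 hr treatment, FRET read.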

[6] = qHTS assay to identify small molecule antagonists of the retinoid-related orphan receptor gamma (ROR-gamma) signaling pathway - cell viability counter screen (AID 1159520); note: nearly all actives have a fitted effect of over 50% in size
How it was run: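 Cytotoxicity was read from cellular ATP (CellTiter-Glo luminescence) after 16 hr at 37 C with 1 uM doxycycline induction. The inducer was added 2 hr after compound transfer to Tet-on ROR gamma CHO cells.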

[7] = molecular target: Nuclear receptor ROR-gamma (Homo sapiens) (UniProt P51449); test: qHTS assay to identify small molecule antagonists of the retinoid-related orphan receptor gamma (ROR-gamma) signaling pathway (AID 1159521; note: nearly all actives have a fitted effect of over 50% in size; note: potency is the fitted concentration of half-maximal effect)
How it was run: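 RORγ antagonism is scored from reduced reporter luminescence in Tet-on CHO cells. Induction used 1 uM final doxycycline hyclate for 16 h at 37 C, following a 2 h compound exposure.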

[8] = qHTS assay to identify small molecule agonists of the AP-1 signaling pathway - cell viability counter screen (AID 1159525; calls by dose curve; note: nearly all actives have a fitted effect of over 55% in size)
How it was run: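 Luminescent ATP readout (Cell Titer Glo, 30 min RT), normalised to DMSO and tetra n-octyl ammonium bromide controls. Cells were ME-180 AP-1-bla in 0.5% dialyzed FBS Opti-MEM, with a 5 h, 37 °C compound exposure.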

[9] = qHTS assay to identify small molecule agonists of the AP-1 signaling pathway (AID 1159526; calls by dose curve)
[10] = qHTS assay to identify small molecule agonists of the endoplasmic reticulum stress response signaling pathway - cell viability counter screen (AID 1159517; calls by dose curve)
How it was run: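 Cells, HeLa ESRE-bla; density, 1,500/well; dosing, 5 hr at 37 C, 5% CO2; readout, CellTiter-Glo luminescence after 30 min RT.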

Compound | Potency [1] | Potency [2] | outcome [3] | Potency [4] | outcome [5] | Potency [6] | Potency [7] | Potency [8] | outcome [9] | Potency [10]
S=C1NCCN1 | inactive | inactive | inactive | inactive | inactive | inactive | inactive | inactive | inactive | 
C[C@]12CCC(=O)C(O)=C1CC[C@@H]1[C@@H]2CC[C@]2(C)C(=O)CC[C@@H]12 | inactive | inactive | inactive |  | inactive | inactive | 27.3 µM (active) and inactive | inactive | inactive | inactive
C[C@]12CCC(=O)C[C@@H]1CC[C@@H]1[C@@H]2CC[C@]2(C)[C@@H](O)CC[C@@H]12 | inactive | inactive | inactive | inactive | inactive | inactive |  |  |  | 
COC(=O)c1sccc1S(=O)(=O)NC(=O)Nc1nc(C)nc(OC)n1 | inactive | inactive | inactive | inactive | inactive | inactive |  |  | inactive | 
Cc1ccccc1[N+](=O)[O-] | inactive | inactive | inactive |  | inactive | inactive | inactive | inactive | inactive | inactive
CCC(C)(c1ccc(O)cc1)c1ccc(O)cc1 | inactive | inactive | inactive | inactive | inactive | inactive | 54.4 µM (active) | inactive | inactive | 
O=C1C=CC(=O)C=C1 | inactive | inactive | inactive | inactive |  |  | inactive | inactive | inactive | 
CCOP(=S)(OCC)O/N=C(\C#N)c1ccccc1 | inactive | inactive | inactive | inactive | inactive | inactive | inactive | inactive |  | 
CCN(CC)C(=O)SCc1ccc(Cl)cc1 | inactive | inactive | inactive | inactive | inactive | inactive | inactive | inactive | inactive | 
Cc1cc(Cl)ccc1OCCCC(=O)O | inactive | inactive | inactive | inactive | inactive | inactive | inactive |  | inactive | 
C#C[C@]1(O)CC[C@H]2[C@@H]3CCC4=CC(=O)CC[C@]4(C)[C@H]3CC[C@@]21C | inactive | inactive | inactive |  | inactive | inactive | inactive | inactive | inactive | inactive
COP(=S)(OC)Oc1ccc([N+](=O)[O-])cc1 | inactive | inactive | inactive | inactive | inactive | inactive | inactive | inactive | inactive | 
CC(C)N(C(=O)SCC(Cl)=C(Cl)Cl)C(C)C |  | inactive | inactive | inactive |  | inactive | inactive | inactive |  | inactive
O=c1oc2ccccc2c(O)c1C(CC(O)c1ccc(-c2ccc(Br)cc2)cc1)c1ccccc1 (stereo not given) | inactive |  | inactive | inactive |  | inactive | 57.9 µM (active) | inactive |  | 
CCc1cccc(CC)c1N(COC)C(=O)CCl | inactive | inactive | inactive | inactive |  | inactive |  | inactive | inactive | 
CCCCCCOC(=O)c1ccccc1C(=O)OCCCCCC | inactive | inactive | inactive | inactive | inactive | inactive | inactive |  | inactive | 
NNC(=S)NN | inactive | inactive | inactive | inactive | inactive | inactive | 56 µM (active) | inactive |  | 
CCCCC(CC)COC(=O)Cl (stereo not given) | inactive | inactive | inactive | inactive | inactive | inactive |  | inactive | inactive | 
CC(C)NC(C)C | inactive | inactive | inactive |  | inactive | inactive | inactive | inactive | inactive | inactive

Compound | Potency [1] | Potency [2] | outcome [3] | Potency [4] | outcome [5] | Potency [6] | Potency [7] | Potency [8] | outcome [9] | Potency [10]
CCC(CC)Nc1c([N+](=O)[O-])cc(C)c(C)c1[N+](=O)[O-] | inactive | inactive | inactive | inactive |  | inactive | inactive |  |  | inactive
Oc1ccc(-c2ccccc2)cc1 | inactive | inactive | inactive | inactive | inactive | inactive | inactive |  | inactive | 
O=Cc1ccco1 | inactive | inactive | inactive | inactive | inactive | inactive | inactive | inactive | inactive | 
CCOc1cc(Oc2ccc(C(F)(F)F)cc2Cl)ccc1[N+](=O)[O-] | inactive | inactive | inactive | inactive | inactive | inactive |  | inactive | inactive | 
Nc1ccc(-c2ccccc2)cc1 | inactive | inactive | inactive | inactive | inactive | inactive | inactive | inactive | inactive | 
C1=Cc2cccc3cccc1c23 | inactive | inactive | inactive |  | inactive | inactive | inactive | inactive | inactive | inactive
CCCCCCCCC(=O)NCc1ccc(O)c(OC)c1 | inactive | inactive | inactive | inactive |  | inactive | inactive |  | inactive | inactive
c1cc(OCC2CO2)ccc1Cc1ccc(OCC2CO2)cc1 (stereo not given) | inactive | inactive | inactive | inactive |  | inactive | inactive | inactive |  | inactive
Nc1c(Cl)cc([N+](=O)[O-])cc1Cl | inactive | inactive | inactive |  | inactive | inactive | inactive and 27.3 µM (active) | inactive | inactive | 
COc1ccc(C=O)cc1 | inactive | inactive | inactive |  | inactive | inactive | inactive |  | inactive | inactive
CC(C)(C)c1ccccc1O | inactive | inactive | inactive |  | inactive | inactive | inactive | inactive |  | inactive
CCN(CC)N=O | inactive | inactive | inactive |  | inactive | inactive | inactive |  | inactive | 
Cc1ccc(OP(=O)(Oc2ccc(C)cc2)Oc2ccc(C)cc2)cc1 | inactive | inactive | inactive |  | inactive | inactive | 12.2 µM (active) | inactive | inactive | 
CCCCCCCCOC(=O)c1ccccc1C(=O)OCCCCCCCC | inactive | inactive | inactive |  | inactive | inactive | inactive | inactive | inactive | inactive
CCCCN(CC)c1c([N+](=O)[O-])cc(C(F)(F)F)cc1[N+](=O)[O-] | inactive | inactive | inactive |  |  | inactive | inactive | inactive | inactive | inactive
CC(C)=CC1C(C(=O)OCc2coc(Cc3ccccc3)c2)C1(C)C (stereo not given) | inactive | inactive | inactive |  | inactive | inactive | 48.6 µM (active) |  | inactive | 
ClC1C(Cl)C(Cl)C(Cl)C(Cl)C1Cl (stereo not given) | inactive | inactive | inactive |  | inactive | inactive |  | inactive | inactive | inactive
Cc1ccc2c(c1N)C(=O)c1ccccc1C2=O | inactive | inactive | inactive |  |  | inactive | inactive |  | inactive | 
Cc1ccc(N)c(N)c1 | inactive | inactive | inactive |  | inactive | inactive | inactive | inactive | inactive | 

Compound | Potency [1] | Potency [2] | outcome [3] | Potency [4] | outcome [5] | Potency [6] | Potency [7] | Potency [8] | outcome [9] | Potency [10]
NCc1cccnc1 | inactive | inactive | inactive |  | inactive | inactive | inactive | inactive | inactive | inactive
Nc1ccc(Cl)cc1N | inactive and 43.6 µM (active) | inactive | inactive |  | inactive | inactive | inactive | inactive | inactive | 
CC(C)Oc1cc(-n2nc(C(C)(C)C)oc2=O)c(Cl)cc1Cl | 12.3 µM (active) | 13.8 µM (active) | inactive |  | inactive | inactive |  | inactive | inactive | inactive
O=[N+]([O-])c1ccc(O)c([N+](=O)[O-])c1 | inactive |  | inactive |  | inactive | inactive | 17.3 µM (active) and 17.2 µM (active) |  | inactive | 
Nc1ccc(-c2ccc(N)c(N)c2)cc1N | inactive | inactive | inactive |  |  | inactive | 27.2 µM (active) | inactive |  | 
Cc1cc(C)cc(C)c1 | inactive | inactive | inactive |  | inactive | inactive | inactive | inactive | inactive | 
CC(O)CCO (stereo not given) | inactive | inactive | inactive |  | inactive | inactive | inactive |  | inactive | inactive
CN(C)C(=O)Nc1ccc(Cl)cc1 | inactive | inactive | inactive |  | inactive | inactive | inactive |  | inactive | 
CCCCCc1cc(O)cc(O)c1 | inactive |  | inactive |  | inactive | inactive | inactive | inactive |  | inactive
Cc1c(COC(=O)[C@@H]2[C@H](/C=C(\Cl)C(F)(F)F)C2(C)C)cccc1-c1ccccc1 | inactive | inactive | inactive |  | inactive | inactive | 23.8 µM (active) and inactive |  | inactive | inactive
COc1ccc(C(CN(C)C)C2(O)CCCCC2)cc1 (stereo not given) | inactive | inactive | inactive |  | inactive | inactive |  | inactive | inactive | inactive
O=C(NC(=O)c1c(F)cccc1F)Nc1ccc(Cl)cc1 | inactive | inactive | inactive |  |  | inactive | inactive |  | inactive | inactive
Oc1c(Cl)c(Cl)c(Cl)c(Cl)c1Cl |  | inactive | inactive |  |  | inactive | 54.5 µM (active) | inactive | inactive | 
C=CC(=O)OCCO | inactive | inactive | inactive |  | inactive | inactive | inactive |  | inactive | inactive
CCCCCCCCCCCOC(=O)c1ccccc1C(=O)OCCCCCCCCCCC | inactive | inactive | inactive |  | inactive | inactive | inactive |  | inactive | inactive
Nc1ccncc1 | inactive | inactive | inactive |  | inactive | inactive |  | inactive | inactive | 
N#Cc1cc(Br)c(O)c(Br)c1 | inactive |  | inactive |  | inactive | inactive | 27.3 µM (active) and 37.1 µM (active) |  | inactive | inactive
CNC(=O)Oc1cccc2c1OC(C)(C)O2 | inactive | inactive | inactive |  | inactive | inactive |  | inactive | inactive | inactive
CCOC(=O)C(C)OC(=O)c1cc(Oc2ccc(C(F)(F)F)cc2Cl)ccc1[N+](=O)[O-] (stereo not given) | inactive | inactive | inactive |  | inactive | inactive |  | inactive | inactive | inactive
